IL1B secr inh: qHTS for Inhibitors of Inflammasome Signaling: IL-1-beta AlphaLISA Primary Screen; THP-1 LPS/ATP IL-1B secretion, AlphaLISA, 16 h; stronger effect = lower value; activity change, % at 57.5 µM; 360,000 compounds, 4.7% hits; AID 743279, 2014; in the data active = activity change below about -50%; inconclusive = mostly about -30% to -49%
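THP-1 cells pretreated 1 hr with compounds (up to 57.5 uM final), then stimulated with LPS (250 ng/mL final) plus ATP (1.25 mM final); secreted IL-1B measured by AlphaLISA after 16 hr, decreased signal indicating inhibition.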
HT1080-NT tox: qHTS for induction of synthetic lethality in tumor cells producing 2HG: qHTS for the HT-1080-NT fibrosarcoma cell line | HT-1080-NT fibrosarcoma viability, CellTiter-Glo ATP luminescence, 48 h | Potency, µM (doses to about 46.1 µM), for inactives: at the highest dose activity, negative = less viability, hits mostly cytotoxic | 360,000 compounds, 1.6% hits | AID 686970, 2013;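 also: NT is the 2HG producing partner of a matched IDH1 knockdown line; potency is read from the fitted curve at half-maximal effect; 0% = DMSO-treated cells and -100% = media-only wells without cells; nearly all actives have a fitted effect of over 55% in size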
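Viability by CellTiter-Glo luminescence after 48 h compound exposure at 37C of HT-1080-NT cells (750/well, RPMI, 5% FBS). % activity scaled between DMSO wells and medium-only wells, then curve-fitted and categorized by curve class.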
ELG1 repair inh: qHTS screen for small molecules that inhibit ELG1-dependent DNA repair in human embryonic kidney (HEK293T) cells expressing luciferase-tagged ELG1; HEK293T ELG1-luciferase reporter, luminescence, 16 h; DNA damage induced by 5-fluorouridine; Potency, µM (top dose mostly 46.1 µM), for inactives: top-dose activity change, negative = inhibition, most hits filed as inhibitors; 330,000 compounds, 2.3% hits; AID 504467, 2011; also: potency is read from the fitted curve at half-maximal effect; nearly all actives have a fitted effect of over 55% in size
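Reporter activity after DNA damage by 5-fluorouridine is monitored. Compound-treated cells incubate 16 hr at 37 °C, then ONE-Glo is added for 30 min before luminescence reading.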
HT1080 IDH1KD tx: qHTS for induction of synthetic lethality in tumor cells producing 2HG: qHTS for the HT-1080-IDH1KD cell line | HT-1080 IDH1 knockdown viability, ATP luminescence, 48 h | Potency, µM (titrated, usually from 46.1 µM), for inactives: at the highest dose activity, negative = toxicity, usual class: cytotoxic | 360,000 compounds, 2% hits | AID 686971, 2013;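 also: potency is read from the fitted curve at half-maximal effect; 0% = DMSO wells and -100% = cell-free medium wells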
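CellTiter-Glo luminescence after 48 h compound exposure at 37 degrees C of IDH1-knockdown HT-1080 cells in 5% FBS RPMI. %Activity scaled between DMSO wells and cell-free media wells, with curves fitted and assigned curve classes.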
DT40 TDP1 CPT: qHTS for Inhibitors of human tyrosyl-DNA phosphodiesterase 1 (TDP1): qHTS in cells in presence of CPT; chicken DT40 Tdp1-/-;hTDP1 cells + 20 nM CPT, ATP luminescence, 48 h; Potency, µM (highest dose often 46.2 µM), without a hit: top-dose activity change, negative = growth inhibition, most hits filed as inhibitors; 420,000 compounds, 12% hits; also: potency is read from the fitted curve at half-maximal effect; nearly all actives have a fitted effect of over 55% in size
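Cell growth measured by CellTiter-Glo luminescence after a minimum 48 h, 37 C compound exposure with 20 nM CPT in Tdp1-knockout DT40 cells stably expressing hTDP1, seeded 400/well; qHTS titration format.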
TDP1 cell noCPT: qHTS for Inhibitors of human tyrosyl-DNA phosphodiesterase 1 (TDP1): qHTS in cells in absence of CPT. DT40 Tdp1-/- hTDP1 cells, no CPT, ATP luminescence, 48 h. Potency, µM (series often up to 46.2 µM), without a hit: top-dose activity change, negative = growth inhibition, hits mostly inhibitors. 420,000 compounds, 15% hits. AID 686978, 2013; also: potency is read from the fitted curve at half-maximal effect; nearly all actives have a fitted effect of over 55% in size
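A cellular qHTS used chicken DT40 cells lacking endogenous Tdp1 but carrying stably transfected human TDP1. Compounds were applied without camptothecin, and cell growth kinetics were judged by ATP-dependent luminescence after ≥48 hr.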
* = called active by the depositor; ? = inconclusive; / = no result shown. Most compounds without a hit are left out; they make up all but 19% or so of the library. Unless noted, calls follow the shape of the dose curve; as a rule, active = well fitted curve in the direction sought with a large enough effect; inconclusive = small, poorly fitted or top-dose-only effect, or another doubt; inactive = no such curve, though single readings can be large; an effect the other way counts as inactive or inconclusive. Unless noted, % is scaled to controls: 0 for no effect and ±100 for the full control effect.

SMILES	IL1B secr inh	HT1080-NT tox	ELG1 repair inh	HT1080 IDH1KD tx	DT40 TDP1 CPT	TDP1 cell noCPT
O=C1CC2(CCN1)CCN(Cc1ccccc1)CC2	10	15%	/	21%	-2%	-13%
CCC(=O)c1cn(CC(=O)Nc2cccc(C)c2)c2ccccc12	6	0%	?	-12%	-11%	-2%
Cc1ccc(Cl)cc1N1CCN(S(=O)(=O)c2ccc3c(c2)CCCN3C(=O)C2CCC2)CC1	/	/	/	/	-4%	?
COC(=O)c1nn(-c2ccc(OC)cc2)ccc1=O	-6	2%	-12%	1%	7%	0%
COc1cc2nc(N3CCOCC3)nc(NC3CCN(Cc4ccccc4)CC3)c2cc1OC	/	?	/	?	16µM*	11µM*
O=c1cc(C(Cl)(Cl)Cl)oc2c1ccc1ccccc12	-73*	16µM*	15%	12µM*	0.15µM*	0.52µM*
Cc1ccc(Cl)cc1S(=O)(=O)N1CCC(C(=O)NC2CCN(Cc3ccccc3)CC2)CC1	21	-15%	5.2µM*	-29%	?	15µM*
CC1Cc2nc(SCC(=O)Nc3ccc4c(c3)OCO4)n(Cc3ccccc3)c(=O)c2S1 (centres undefined)	-19	1%	?	-2%	16µM*	?
CCn1c(SCC(=O)Nc2sccc2C(N)=O)nnc1C1CC1	0	1%	30%	-4%	1%	0%
O=C(CC1C(=O)N(c2ccc(F)cc2)C(=O)N1Cc1ccc2c(c1)OCO2)Nc1ccc(Cl)cc1 (centres undefined)	/	/	/	/	?	21µM*
C[C@@H]1CCCCO[C@@H](CN(C)S(=O)(=O)c2ccccc2)[C@@H](C)CN([C@H](C)CO)C(=O)c2cc(NS(=O)(=O)c3ccc(F)cc3)ccc2O1	-24	-16%	/	-24%	?	21µM*
COc1ccc(C(=O)N(CC2CCCO2)C(C(=O)NC2CCCC2)c2ccc(Cl)cc2)cc1OC (centres undefined)	2	-4%	5%	-2%	?	18µM*
CCOC(=O)Cc1csc(NC(=O)c2sc3nc4c(C)cc(C)cc4cc3c2N)n1	12	?	21%	?	?	18µM*
O=c1cc(CN2CCN(Cc3ccccc3)CC2)c2cc3c(cc2o1)CCC3	-69*	-2%	-14%	2%	?	18µM*
COCCn1c(-c2ccccc2)csc1=Nc1cccnc1	-11	-18%	?	-10%	16µM*	?
Cc1cccc(NC(=O)CN(C)S(=O)(=O)c2ccc3c(c2)CCC(=O)N3)c1C	/	/	/	/	-13%	-21%
CC1=C(C(=O)Nc2ccccc2Cl)C(c2cccc(O)c2)n2ncnc2N1 (centres undefined)	/	/	/	/	3%	-3%
COc1ccccc1-c1cc(C(=O)NN)[nH]n1	14	21µM*	0%	13µM*	?	?
O=c1c2cn[nH]c2nc(SCc2c(F)cccc2F)n1-c1ccc(Cl)cc1	-74*	-13%	-24%	?	?	?
